Consider eleven molecules from PubChem BioAssay (NCI).

Each structure is given as a SMILES string. “And” between values parts separate entries of the source, which are not always exact repeats. Equal values may be shown once. About 83,000 compounds went through this panel and 20% of them were active in at least one assay; those are over-represented in the sample as a whole.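 For each line, cells grew in 96-well plates with the test compound present at a single concentration for 48 hours.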 The source made the active and inactive calls. Rule for the calls: active = growth percent below 10; inactive = the rest.

Test in all cases: NCI-60 one-dose screen, 48 h (100 = growth as untreated, 0 = no growth, -100 = all killed)
The subject of assay [1] is SK-MEL-2 melanoma. To be noted: 10 µM unless noted.
Assay [2] has as its system EKVX NSCLC. To be noted: 10 µM unless noted.
Assay [3] relates to SN12C renal. To be noted: 10 µM unless noted.
Assay [4] has as its system UO-31 renal. To be noted: 10 µM unless noted.
Assay [5] concerns TK-10 renal.
The test system of assay [6] is ACHN renal. To be noted: 10 µM unless noted.
In assay [7] the test system is CAKI-1 renal. To be noted: 10 µM unless noted.
In assay [8] the test system is A498 renal. As to conditions: 10 µM unless noted.
The test system of assay [9] is CCRF-CEM leukemia. As to conditions: 10 µM unless noted.
Assay [10] relates to MOLT-4 leukemia. To be noted: 10 µM unless noted.

Regarding `Cc1ccc(NC(=S)N/C=C(\c2ccccc2)S(=O)Cc2ccccc2)c(C)c1` (configuration not stated), the growth in assay [1] is 103% (inactive); in [2], 86.7% (inactive); in [3], 98.9% (inactive); in assay [4], 80.2% (inactive); in assay [5] (10 µM unless noted), 109% (inactive); in [6], 103% (inactive). Besides, the growth in assay [7] was 87.5% (inactive); in [8], 103% (inactive); in assay [9] it was 97.3% (inactive); in [10] it was 94.3% (inactive).

For `Nc1nc(=S)c2[nH]cnc2[nH]1`, the growth in assay [1] is 29.7% (inactive) and 42.5% (inactive); in [2] it was 44.6% (inactive) and 36.6% (inactive); in [3], 29.5% (inactive) and 29.9% (inactive); in [4], 16.4% (inactive) and 28.5% (inactive); in assay [5] (10 µM) it was 10.3% (inactive) and 31.3% (inactive); in assay [5] (250 µM), -17% (active) and -85.4% (active). Moreover, the growth in [6] was 18.7% (inactive) and 20.5% (inactive); in assay [7] it was 4.02% (active) and 14.2% (inactive); in [8], 32% (inactive); in assay [9] it was 7.32% (active) and 0.0411% (active); in assay [10] it was 10.1% (inactive) and 0.426% (active).

On to `Clc1ccc2sc(-c3ccccc3)nc2c1`, for which the growth in assay [1] was 77.2% (inactive); in assay [2], 88.1% (inactive); in assay [3], 95.6% (inactive); in assay [4] it was 77.6% (inactive); in assay [5] (10 µM unless noted), 126% (inactive); in assay [6], 89.6% (inactive). Moreover, the growth in [7] is 90.7% (inactive); in [8], 92.5% (inactive); in assay [9] it was 87% (inactive); in assay [10], 92.3% (inactive).

As for `O=C(O)Cc1cc(=O)[nH]n(-c2ccccc2)c1=O`, the growth in assay [1] is 116% (inactive); in assay [2] it was 96% (inactive); in [3] it was 97.9% (inactive); in [4], 101% (inactive); in assay [5] (10 µM unless noted), 102% (inactive); in assay [6], 105% (inactive). The growth is 83.5% (inactive) in assay [7], 97.6% (inactive) in assay [8], 112% (inactive) in assay [9] and 88.3% (inactive) in assay [10].

Regarding `COc1cc(NCCCCCNC(C)C)c2ncccc2c1`, the growth is 93.1% (inactive) and 66.7% (inactive) in assay [1]; 95.5% (inactive) and 105% (inactive) in [2]; 93.5% (inactive) and 83.6% (inactive) in [3]; 59.7% (inactive) and 45.4% (inactive) in assay [4]; 91.9% (inactive) and 90.1% (inactive) in assay [5] (10 µM unless noted); 100% (inactive) and 90.5% (inactive) in assay [6]. The growth in assay [7] is 91.6% (inactive) and 92.5% (inactive); in [8] it was 77.2% (inactive); in [9] it was 106% (inactive) and 117% (inactive); in [10] it was 104% (inactive) and 88% (inactive).

In the case of `N#CC(=S)Nc1ccc(Cl)c(Cl)c1`, the growth in [1] is -26.4% (active); in assay [2], 10.9% (inactive); in assay [3], -7.92% (active); in [4] it was -1.39% (active); in assay [5] (10 µM), 17.5% (inactive); in [5] (100 µM) it was 8.11% (active) and -69.1% (active). Further, the growth in [6] is 0.0372% (active); in assay [7], -6.76% (active); in [8], -12% (active); in assay [9] it was 28.4% (inactive); in assay [10], 15.8% (inactive).

Consider `CCCCCCCCCCCCCCCCC(=O)O`, for which the growth in assay [1] is 103% (inactive); in [2] it was 106% (inactive); in assay [3] it was 103% (inactive); in assay [4], 85.7% (inactive); in assay [5] (10 µM unless noted), 86.6% (inactive); in [6], 112% (inactive). The growth is 104% (inactive) in assay [7], 115% (inactive) in assay [8], 91.5% (inactive) in assay [9] and 95% (inactive) in assay [10].

For `CC1=CC(=O)c2cccc(NC3=NCCO3)c21`, the growth in assay [1] was 93.8% (inactive); in assay [2] it was 98.9% (inactive); in assay [3] it was 95.1% (inactive); in [4], 86.5% (inactive); in assay [5] (10 µM unless noted) it was 98.3% (inactive); in assay [6], 98.7% (inactive). In addition, the growth in [7] was 94.2% (inactive); in assay [8], 110% (inactive); in assay [9], 108% (inactive); in [10] it was 111% (inactive).

For `CN(C)C(=N)N=C(N)N`, the growth is 106% (inactive) and 25.1% (inactive) in [1]; 113% (inactive) in assay [2]; 95.3% (inactive) and 127% (inactive) in assay [3]; 91.5% (inactive) and 106% (inactive) in [4]; 119% (inactive) and 149% (inactive) in assay [5] (10 µM unless noted); 92.8% (inactive) and 115% (inactive) in assay [6]. Besides, the growth in [7] was 115% (inactive); in assay [8], 128% (inactive) and 106% (inactive); in assay [9], 79.9% (inactive); in assay [10], 95.6% (inactive) and 131% (inactive).

`Cc1cnc(N)s1`: the growth was 102% (inactive) in assay [1]; 94.2% (inactive) in assay [2]; 97.2% (inactive) in assay [3]; 81.6% (inactive) in assay [4]; 114% (inactive) in [5] (10 µM unless noted); 96.2% (inactive) in assay [6]. The growth in assay [7] is 96.9% (inactive); in assay [8], 103% (inactive); in assay [9], 99.4% (inactive); in assay [10] it was 103% (inactive).

As to `OCCSc1ccc(Cl)cc1`, the growth was 109% (inactive) and 90.7% (inactive) in assay [1]; 100% (inactive) and 89.4% (inactive) in [2]; 104% (inactive) and 93% (inactive) in [3]; 95.9% (inactive) and 85.7% (inactive) in [4]; 87.7% (inactive) in assay [5] (10 µM unless noted); 99.6% (inactive) and 95.1% (inactive) in assay [6]. The growth is 107% (inactive) and 91.1% (inactive) in assay [7]; 107% (inactive) and 88.9% (inactive) in assay [8]; 119% (inactive) and 96.7% (inactive) in [9]; 118% (inactive) and 91.7% (inactive) in assay [10].
